An excerpt weighted towards active compounds, which were near 10% of everything screened.
Luciferase inh – inhibitors of firefly (Photinus pyralis) luciferase. P08659. purified P. pyralis luciferase, luminescence, biochemical. Potency, µM (titrated, usually from 115 µM), usual class: inhibitors. 2.5% of 76,000 active; also: nearly all actives have a fitted effect of over 65% in size
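Purified P. pyralis luciferase (10nM final) in 50mM Tris acetate pH 7.5, 10mM Mg acetate, 0.01% Tween-20, 0.05% BSA with 10uM D-luciferin and 10uM ATP. Compounds titrated qHTS. Luminescence imaged on CCD.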
GPT2 inh – blocks human glutamate pyruvate transaminase 2; Q8TD30; Recombinant GPT2, coupled pyruvate oxidase/HRP Amplex Red fluorescence; Potency, µM (doses to about 57.7 µM), without a hit: top-dose activity change, negative = inhibition, actives largely listed as inhibitors; 0.25% of 100,000 active; also: nearly all actives have a fitted effect of over 60% in size
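Fluorescence read-out: pyruvate from GPT2 turnover coupled to pyruvate oxidase, HRP and Amplex Red (0.2mM ThPP, 0.2U/mL PO and HRP, 50uM Amplex final). Substrates 250uM a-KG, 2mM L-alanine; enzyme 10ng/uL; 30 min RT.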
3T3 cytotox – NIH 3T3 cell cytotoxicity. Potency, µM (top dose mostly 96.7 µM), inactives show top-dose activity change, negative = cytotoxicity, most hits filed as inhibitors. NIH 3T3 viability, CellTiter-Glo ATP luminescence, 48-72 h. AID 1345082. 4.3% of 94,000 active; also: nearly all actives have a fitted effect of over 55% in size
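Luminescent ATP readout (CellTiter-Glo, 10 min RT) after 48 or 72 hr compound exposure of NIH 3T3 cells seeded at 400 cells/well in 1536-well format; quantitative HTS.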
hNpr1 antagonist – blocks ANP-stimulated signaling of human Npr1 receptor; P16066; HEK293 hNpr1 GloSensor cGMP, ANP-stimulated luminescence; Potency, µM (doses to about 46.3 µM), for inactives: at the top dose activity change, negative = inhibition, usual class: inhibitors; 1.6% of 76,000 active; calls by dose curve; also: nearly all actives have a fitted effect of over 60% in size
Target sequence (P16066 whole entry, looked up): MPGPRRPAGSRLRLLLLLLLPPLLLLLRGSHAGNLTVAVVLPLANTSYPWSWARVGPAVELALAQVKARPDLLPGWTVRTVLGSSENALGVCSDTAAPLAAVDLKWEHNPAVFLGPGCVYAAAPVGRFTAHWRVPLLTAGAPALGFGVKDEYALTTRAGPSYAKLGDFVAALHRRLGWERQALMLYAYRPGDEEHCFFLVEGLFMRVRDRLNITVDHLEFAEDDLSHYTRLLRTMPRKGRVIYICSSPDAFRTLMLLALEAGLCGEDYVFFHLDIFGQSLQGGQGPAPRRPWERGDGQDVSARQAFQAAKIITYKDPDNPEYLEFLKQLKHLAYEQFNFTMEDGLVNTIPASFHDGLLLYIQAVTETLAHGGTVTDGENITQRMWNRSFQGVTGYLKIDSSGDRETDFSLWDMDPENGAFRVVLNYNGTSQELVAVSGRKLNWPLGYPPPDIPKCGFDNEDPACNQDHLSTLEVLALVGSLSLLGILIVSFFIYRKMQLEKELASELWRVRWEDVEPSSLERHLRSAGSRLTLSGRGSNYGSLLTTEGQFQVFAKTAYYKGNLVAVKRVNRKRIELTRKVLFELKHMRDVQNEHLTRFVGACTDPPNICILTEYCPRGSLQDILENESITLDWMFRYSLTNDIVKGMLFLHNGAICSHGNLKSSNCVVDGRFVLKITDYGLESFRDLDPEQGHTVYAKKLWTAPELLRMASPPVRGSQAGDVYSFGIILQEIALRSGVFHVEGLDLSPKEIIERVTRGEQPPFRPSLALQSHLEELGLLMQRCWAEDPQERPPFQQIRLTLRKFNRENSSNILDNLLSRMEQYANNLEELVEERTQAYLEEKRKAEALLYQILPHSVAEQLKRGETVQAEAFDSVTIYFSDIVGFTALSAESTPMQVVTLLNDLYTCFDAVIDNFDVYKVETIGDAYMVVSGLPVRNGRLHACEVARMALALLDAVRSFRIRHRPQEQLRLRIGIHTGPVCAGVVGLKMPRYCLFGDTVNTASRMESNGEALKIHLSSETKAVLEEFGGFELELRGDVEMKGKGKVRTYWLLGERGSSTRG
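HEK293 cells stably expressing human Npr1 and cGMP GloSensor pGS-40F, loaded 2 h with 2% GloSensor reagent, given compound 30 min at room temperature. Luminescence read before and 20 min after 0.1 nM hNppA.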
HEK cytotox – kills HEK 293 cells. HEK 293 viability, ATP luminescence (CellTiter-Glo), 48-72 h. Potency, µM (highest dose often 115 µM), for the others: top-dose activity change, negative = cytotoxicity, most hits filed as inhibitors. 6.6% of 94,000 active. AID 1345083; also: nearly all actives have a fitted effect of over 60% in size
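Read-out: CellTiter-Glo ATP luminescence. Cells: HEK 293, 250 cells/well. Exposure: 48 or 72 hr, 37 degree Celsius.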
An asterisk follows results filed as active; [ ] = remark or other dose. Unless noted, calls follow the shape of the dose curve; as a rule, active = well fitted curve in the direction sought with a large enough effect; inconclusive = small, poorly fitted or top-dose-only effect, or another doubt; inactive = no such curve, though single readings can be large; an effect the other way counts as inactive or inconclusive. % is scaled to controls: 0 for no effect and ±100 for the full control effect; potency is read from the fitted curve at half-maximal effect.

Screening COc1ccc(C(=O)N2CCC3(CC2)OC(=O)N(Cc2ccccc2F)C3(C)c2ccccc2)cc1 (stereo not given) returned Luciferase inh inactive, GPT2 inh -1%, 3T3 cytotox 35µM*, hNpr1 antagonist 2% and HEK cytotox 45µM*.
CCNC(=O)C12CCCC=C1N(C1CCCC1)C(=O)CC2 (stereo not given) was read as Luciferase inh 40µM*, GPT2 inh inactive, 3T3 cytotox -13%, hNpr1 antagonist -6% and HEK cytotox 4%.
Cc1noc(C)c1C(=O)N1CCC2(CC1)CC(c1cccc(C(F)(F)F)c1)=NO2 was read as 3T3 cytotox -27% and HEK cytotox -14%.
COc1ccc(CN2Cc3[nH]cnc3C[C@H]2C(=O)N(C)Cc2ccccc2)c2ccccc12 was read as Luciferase inh inactive, GPT2 inh inconclusive, 3T3 cytotox inconclusive, hNpr1 antagonist -26% and HEK cytotox 40µM*.
For O=C(Cc1c[nH]c2ncc(-c3ccncc3)cc12)N1CCOCC1 the results were Luciferase inh inactive, GPT2 inh inactive, 3T3 cytotox inconclusive, hNpr1 antagonist -3%[70.6 µM] and HEK cytotox -24%[172 µM].
Screening Cc1ccc(-c2cc3c(=O)n(CCNC(=O)c4ccc(F)c(F)c4)ccn3n2)c(C)c1 returned Luciferase inh inconclusive, GPT2 inh -32%, 3T3 cytotox inconclusive, hNpr1 antagonist -23% and HEK cytotox -22%.
For Cc1ccc(S(=O)(=O)N(C)C2CCOc3ccccc32)cc1 (stereo not given) the results were Luciferase inh inactive, GPT2 inh -17%[88.5 µM], 3T3 cytotox inconclusive, hNpr1 antagonist -3%[70.6 µM] and HEK cytotox 100µM*.
For Fc1ccc(CN2CC[C@H](c3nnc(Cc4ccccc4)o3)C2)cc1F the results were Luciferase inh inactive, GPT2 inh -28%[88.5 µM], 3T3 cytotox inconclusive, hNpr1 antagonist 0%[70.6 µM] and HEK cytotox inconclusive.
For COCCCNC(=O)c1ccc2nc(-c3cccnc3Cl)oc2c1 the results were GPT2 inh inactive, 3T3 cytotox -15%[138 µM] and HEK cytotox -2%[172 µM].
`O=C(Nc1ccc(Cl)cc1)NC1CCN(Cc2ccc(-c3ccsc3)cc2)C1` (stereo not given) gave GPT2 inh inactive, 3T3 cytotox inconclusive and HEK cytotox inconclusive.
Screening COC(=O)CNC(=O)C1CCCN1Cc1ccc(-c2cncnc2)cc1 (stereo not given) returned GPT2 inh 4%, 3T3 cytotox inconclusive and HEK cytotox -13%.
Screening CCNc1cc(N2CCC(CCC(=O)NCC3CC3)CC2)ncn1 returned Luciferase inh inactive, GPT2 inh inactive, 3T3 cytotox -5%, hNpr1 antagonist -4% and HEK cytotox inconclusive.
`O=C(NCCn1ccn2nc(-c3ccc(F)cc3)cc2c1=O)c1c(F)cccc1Cl` gave Luciferase inh inactive, GPT2 inh inactive, 3T3 cytotox inconclusive, hNpr1 antagonist 2% and HEK cytotox 32µM*.
For CN(C)c1ccc(NC(=S)N[C@H]2CO[C@H]3[C@@H]2OC[C@H]3OC(=O)Nc2cccc3ccccc23)cc1 the results were Luciferase inh 32µM*, GPT2 inh 8.9µM*, 3T3 cytotox inconclusive, hNpr1 antagonist -3% and HEK cytotox -27%.
Screening COc1cccc(C(=O)N2C[C@H](C(N)=O)[C@H]3c4ccccc4N(CC4CC4)C(=O)[C@]32C)c1 returned GPT2 inh inactive, 3T3 cytotox inconclusive and HEK cytotox -3%[57.5 µM].
Cc1ccc(C(=O)N2CCCC2C(=O)N2CCC(N3CCCC3=O)CC2)cc1 (stereo not given) was read as GPT2 inh inactive, 3T3 cytotox -20% and HEK cytotox -3%.
For O=C(NCc1ccccc1Cl)c1ccc(CN2C(=O)NC3(CCOCC3)C2=O)cc1 the results were Luciferase inh inactive, GPT2 inh inactive, 3T3 cytotox -19%, hNpr1 antagonist -23% and HEK cytotox -22%.
O=C(Cc1ccc(F)cc1)N1CCCN(CCc2ccccc2)c2ccccc21 was read as GPT2 inh inactive, 3T3 cytotox 35µM* and HEK cytotox inconclusive.
CC1(COCC2CC2)COc2ccc(C(=O)Nc3ccc(Cl)cc3)cc2N1 (stereo not given) was read as Luciferase inh inactive, GPT2 inh -12%[88.5 µM], 3T3 cytotox 35µM*, hNpr1 antagonist inconclusive and HEK cytotox 28µM*.
Screening COc1ccc(-c2ccnc(-c3nnc(C)n3CCN(C)C)c2)cc1OC returned Luciferase inh inactive, GPT2 inh -6%[88.5 µM], 3T3 cytotox 25µM*, hNpr1 antagonist 6%[70.6 µM] and HEK cytotox -17%[172 µM].
For CCN1CCN(C(=O)c2cc(-c3ccc(C)cc3)cn2CC)CC1 the results were Luciferase inh inactive, GPT2 inh inactive, 3T3 cytotox inconclusive, hNpr1 antagonist 1% and HEK cytotox inconclusive.
COC(=O)N(C)Cc1cccc(N2CCN(C(C)c3ccccc3)CC2)c1 (stereo not given) was read as 3T3 cytotox inconclusive and HEK cytotox 45µM*.
For Cn1ncc2c(C(=O)NCc3ccc(C(F)(F)F)cc3)cc(-c3ccc(F)cc3)nc21 the results were 3T3 cytotox 22µM* and HEK cytotox inconclusive.
`O=C(c1ccccn1)N1CC(Oc2ccc(F)c(F)c2)C1` gave GPT2 inh 5%[88.5 µM], 3T3 cytotox -29%[138 µM] and HEK cytotox -29%[172 µM].
COc1ccc(C(=O)Nc2nc3c(s2)C[C@@H]2[C@](C)(CO)[C@H](O)CC[C@@]2(C)[C@@H]3CC(=O)N2CCC(C)CC2)cc1 was read as Luciferase inh inactive, GPT2 inh -4%, 3T3 cytotox 18µM*, hNpr1 antagonist -14% and HEK cytotox inconclusive.
Screening CS(=O)(=O)N1CCC(Cc2ccc(C(=O)NCCc3ccccc3)cc2)CC1 returned GPT2 inh -4%, 3T3 cytotox inconclusive and HEK cytotox 11µM*.
Screening Cn1cnc(S(=O)(=O)N2CCC(c3nc(C4CC4)no3)C2)c1 (stereo not given) returned Luciferase inh inactive, GPT2 inh inactive, 3T3 cytotox -5%, hNpr1 antagonist 1% and HEK cytotox 2%.
`CC(c1nccs1)N(C)C(=O)c1csc2nc(-c3ccccc3Cl)cn12` (stereo not given) gave Luciferase inh inconclusive, GPT2 inh 2%, 3T3 cytotox 50µM*, hNpr1 antagonist -25% and HEK cytotox 22µM*.
`C=CCn1cc2c3c(cccc31)[C@H](CC(C)C)N[C@H](C(=O)NCCC)C2` gave Luciferase inh inactive, GPT2 inh 1%[88.5 µM], 3T3 cytotox 71µM*, hNpr1 antagonist 1%[70.6 µM] and HEK cytotox 50µM*.
For COc1ccc(F)cc1-c1ccc(CN2CCC(NC(=O)NC3CCCC3)C2)cc1 (stereo not given) the results were 3T3 cytotox 13µM* and HEK cytotox 20µM*.
For COc1ccc(CN2CCC(CO)(CN3CCCC3)CC2)cc1C the results were Luciferase inh inactive, GPT2 inh inconclusive, 3T3 cytotox inconclusive, hNpr1 antagonist -1% and HEK cytotox 89µM*.
For COCCCNC(=O)C1CCCN1c1nccc(Nc2ccccc2F)n1 (stereo not given) the results were GPT2 inh inactive, 3T3 cytotox 0% and HEK cytotox inactive.
Screening O=C(NCC1CC1)c1nc2c(o1)CCN(Cc1cccc(F)c1)CC2 returned Luciferase inh inactive, GPT2 inh 4%[88.5 µM], 3T3 cytotox inconclusive, hNpr1 antagonist inconclusive and HEK cytotox inconclusive.
`CC(=O)c1cccc(NC(=O)Cn2c(=O)n(-c3cccc(C)c3)c(=O)c3c2cc(C)n3C)c1` gave Luciferase inh inactive, GPT2 inh inactive, 3T3 cytotox -9%, hNpr1 antagonist 0% and HEK cytotox -18%.

Assay outcomes deposited in PubChem BioAssay by National Center for Advancing Translational Sciences (NCATS).
